The text below walks through data of PubChem BioAssay (NCI).

About 83,000 compounds went through this panel and 20% of them were active in at least one assay; those are over-represented in the sample as a whole.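 Method: cells in 96-well plates; compound added at one concentration; 48 h incubation; percent growth measured; values under 10 scored active.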 The source made the active and inactive calls.

The subject of this test is SK-MEL-5 melanoma. In words: NCI-60 one-dose screen, 48 h (100 = growth as untreated, 0 = no growth, -100 = all killed). As to conditions: 10 µM unless noted.
In the case of `COC(=O)c1cc2cc(-c3ccc(OC)cc3)cnc2[nH]1`, the growth is 30.9% (inactive).

Take `O=C(Nc1cccc(-n2cc(-c3ccncc3)c(-c3ccc(Cl)c(O)c3)n2)c1)Nc1cc(C(F)(F)F)cc(C(F)(F)F)c1`: the growth is -94.7% (active).

Consider `C[n+]1c(/C=C/c2c(O)ccc3ccccc23)ccc2ccccc21`, for which the growth was 36% (inactive).

Consider `COc1ccc(-c2cn(-c3cccc(C(=O)/C=C/c4cc(OC)c(OC)c(OC)c4)c3)c(=O)[nH]2)cc1OC`, for which the growth was 88.3% (inactive).

Consider `C=C[C@@H]1C[C@H](O)Cc2c(C)cc(C)cc2N1`, for which the growth is 96.2% (inactive).

Take `O=C(O)Cc1cccc(=O)c(O)c1C(=O)O`: the growth was 108% (inactive).

Turning to `COc1cc(/C=C/C(=O)c2ccc(Nc3ncnc4cc(OC)c(OC)cc34)cc2)cc(OC)c1`, the growth was 109% (inactive).

For `COc1cc(/C=C/C(=O)c2cccc(-n3cc(-c4cc(OC)c(OC)c(OC)c4)[nH]c3=O)c2)cc(OC)c1OC`, the growth was 27% (inactive).

For `COC1=C(OC)C(=O)C(CCCCCCCCCC[P+](c2ccccc2)(c2ccccc2)c2ccccc2)=C(C)C1=O`, the growth is -100% (active).

Turning to `C=C[C@@H]1C[C@H](O)Cc2ccccc2N1`, the growth was 110% (inactive).

Take `O=S(=O)(CC(O)(c1ccccc1)c1ccccc1)CC(O)(c1ccccc1)c1ccccc1`: the growth is 88.6% (inactive).

Regarding `CCN(CC)CCCC(C)Nc1c2ccc(Cl)cc2nc2cc(OC)c(OC)cc12` (centres undefined), the growth is 45.3% (inactive).

Regarding `CCCCCCCCCCCC(=O)NCCC[N+](C)(C)CC(=O)[O-]`, the growth is 95.6% (inactive).

In the case of `CCOC(=O)/C(C#N)=C1/C(=O)Nc2ccccc21`, the growth was 115% (inactive).
